Hits are enriched below; roughly 2.5% of the tested compounds scored in any of these assays.
Granule exo inh: lytic granule exocytosis inhibition; TALL-104 LAMP-1 surface exposure, flow cytometry; cells stimulated with thapsigargin and PMA; inhibition, % at 10 µM; 0.66% of 360,000 active;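 active means inhibition above about 55%, limit read from the data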
ABCB6 inh MLPCN: human ABCB6 transporter inhibition; K562-ABCB6 porphyrin accumulation, flow cytometry, 1 h; stronger effect = lower value; 0.19% of 360,000 active; Q9NP58; fluorescence ratio to DMSO, % at 10 µM;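 active means fluorescence ratio to DMSO below 75%, the collection mean minus 3 SD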;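 further: signal is porphyrin accumulated inside mitochondria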
PG9 binder: small molecules binding HIV-1 gp120 antibody PG9 | TR-FRET gp120-PG9 antibody binding | inhibition, % at 6.7 µM | 0.43% of 360,000 active | AID 624416; in the data active means inhibition above about 8.5%
rCAG binder-1: molecules binding r(CAG) RNA repeats; r(CAG) RNA repeat, TO-PRO-1 dye displacement fluorescence; inhibition, % at 3 µM; 1.3% of 370,000 active; AID 651821;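 active means inhibition above the plate cutoff, the mean of all test compounds on that plate plus 3 SD, cut at about 35% in these data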;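 further: higher means more dye released from RNA so lower well fluorescence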
rCAG binder conf: r(CAG) RNA repeat binding, confirmation | shares compounds with rCAG binder-1 | TO-PRO-1 dye displacement fluorescence | inhibition, % at 3 µM | 70% of 4,300 active;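 active means inhibition above a per-plate cutoff, the mean inhibition of sample wells plus 3 SD, cut at about 35% in these data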;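 further: loss of TO-PRO-1 fluorescence as compound displaces dye from 1x1 AA loop RNA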
DNA CAG counter: DNA CAG dye complex inhibition counter-screen; 94% of 4,300 active; inhibition, % at 3 µM; shares compounds with rCAG binder-1; AID 652068; d(CAG) DNA oligo TO-PRO-1 dye displacement, fluorescence;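 active means inhibition above its plate's cutoff, the mean test-well inhibition plus 3 SD, cut at about 4.8% in these data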;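 further: hits displace the dye from DNA and so lower well fluorescence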
DNA CAG DR: counter-screen for rCAG binders: inhibitors of DNA CAG TO-PRO-1 complex. 20% of 250 active. DNA CAG/GTC duplex TO-PRO-1 dye displacement fluorescence. shares compounds with rCAG binder-1. IC50, µM; in the data active means IC50 below about 10 µM
dCAG DNA bind: DNA CAG dye complex inhibition, late stage dose response; 80% of 30 active; IC50, µM; shares compounds with rCAG binder-1; d(CAG) DNA duplex TO-PRO-1 dye displacement, fluorescence; AID 720649
rCAG binder-2: molecules binding r(CAG) RNA repeats, late stage dose response; shares compounds with rCAG binder-1; r(CAG) RNA TO-PRO-1 dye displacement, fluorescence; IC50, µM; 100% of 30 active
Of the large screens only hits and unclear results are named; the others gave an inactive call (follow-up assays come after a bar, where shown). Unless noted, how the calls were made is not given here.

C[C@]12CC[C@H](O)CC1=CC(=O)C1C2CC[C@]2(C)C(=O)CCC12 (stereo partly specified)	none
CC(C)C[C@H]1COc2cc(N3CCN(C)CC3)ccc2S(=O)(=O)N1	none
O=C(N/N=C/c1c(O)n(-c2ccccc2)c(=S)[nH]c1=O)c1ccccc1	none
CC[C@@H](C(=O)[C@@H](C)[C@@H](O)[C@H](C)CCc1ccc(C)c(O)c1C(=O)O)[C@H]1O[C@](CC)([C@H]2CC[C@](O)(CC)[C@H](C)O2)C[C@@H]1C	rCAG binder-1 57.8 | rCAG binder conf 60.2 | DNA CAG counter 12.3 | DNA CAG DR inactive
Oc1c(Cl)cccc1Cc1cc(Cl)cc(Cl)c1O	rCAG binder-1 58.9 | rCAG binder conf 61.8 | DNA CAG counter 16.2 | DNA CAG DR inactive
CCN1CCN(c2ccc([N+](=O)[O-])cc2C=C2C(=O)NC(=O)NC2=O)CC1	none
O=C(N/N=C/c1c(O)n(C2CC2)c(=S)[nH]c1=O)c1ccccc1O	rCAG binder-1 37.8 | rCAG binder conf inactive | DNA CAG counter 6.0
Cc1ccccc1-n1c(O)c(/C=N/NC(=O)c2ccccc2O)c(=O)[nH]c1=S	rCAG binder-1 56.2 | rCAG binder conf 35.0 | DNA CAG counter 9.0
C/C(=N\NC(=O)c1ccccc1O)c1c(O)n(C2CCCCC2)c(=O)[nH]c1=O	rCAG binder-1 82.8 | rCAG binder conf 76.9 | DNA CAG counter 34.5 | DNA CAG DR 3.09 | dCAG DNA bind 2.03 | rCAG binder-2 0.817
CC(=O)N1CCN(c2ccc([N+](=O)[O-])cc2C=C2C(=O)NC(=O)NC2=O)CC1	rCAG binder-1 35.6 | rCAG binder conf inactive | DNA CAG counter inactive
